# Several values for one entry are separate records, joined by “and”; a condition that tells them apart may be missing. Identical values can stand only once. Records with an inconclusive call do not appear. Entries that show only a call come without a potency. A number with no mark means an inactive call. Activity calls are given as the source filed them. Calls follow the shape of the dose curve; as a rule, active = well fitted curve in the direction sought with a large enough effect; inconclusive = small, poorly fitted or top-dose-only effect, or another doubt; inactive = no such curve, though single readings can be large; an effect the other way counts as inactive or inconclusive.
# Assays:
# [1] = P-glycoprotein substrates identified in KB-3-1 adenocarcinoma cell line, qHTS therapeutic library screen (AID 1346986); also: nearly all actives have a fitted effect of over 60% in size;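 also: potency is for cytotoxicity meaning loss of cell viability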
# Procedure, shortened: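 Compounds were tested in dose-response against KB-3-1 and KB-8-5-11 cells at 37 degree C for 72 h, and viability was measured by luminescence. AC50 values came from curve fitting with class-based activity calls.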
# [2] = P-glycoprotein substrates identified in KB-8-5-11 adenocarcinoma cell line, qHTS therapeutic library screen (AID 1346987); also: nearly all actives have a fitted effect of over 65% in size; as to activity change, negative = cytotoxicity: series mostly up to about 44 µM
# Procedure, shortened: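 KB-8-5-11: colchicine-selected sub-line of KB-3-1 over-expressing P-gp; assay medium lacked colchicine. 72 h drug exposure at 37 degree C, CellTiter-Glo.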
# Potency is read from the fitted curve at half-maximal effect.
compound,measurement,setting,value
COc1ccc(C(O)C(C)OC2OC(CO)C(O)C(O)C2O)cc1 (stereo unspecified),Potency,[1],inactive
same,Potency,[2],inactive
COC(=O)C1=CO[C@@H](O[C@@H]2O[C@H](CO)[C@@H](O)[C@H](O)[C@H]2O)[C@@H]2C(COC(C)=O)=C[C@H](O)[C@H]12,Potency,[1],inactive
same,Potency,[2],inactive
CC#CC(=O)N1CCC[C@H]1c1nc(-c2ccc(C(=O)Nc3ccccn3)cc2)c2c(N)nccn12,Potency,[1],inactive
same,Potency,[2],inactive
CNC(=O)c1cccc(-c2ccc3c(N4CCOC[C@@H]4C)nc(N4CCOC[C@@H]4C)nc3n2)c1,Potency,[1],920 nM (active)
same,Potency,[2],366 nM (active) and 580 nM (active)
CC1CCC2C(C)(C)[C@@H](O)CC[C@]2(C)C12Cc1c(O)cc3c(c1O2)CN(C(CCC(=O)O)C(=O)O)C3=O (stereo partly specified),Potency,[1],inactive
same,Potency,[2],inactive
CCC(O)C(C)C1CCC(C(C)C(=O)O)O1 (stereo unspecified),Potency,[1],inactive
same,Potency,[2],inactive
N#Cc1c(Oc2ccc(F)c(NC(=O)Cc3cccc(C(F)(F)F)c3)c2)ccc2nc(NC(=O)C3CC3)sc12,Potency,[1],6510 nM (active)
same,Potency,[2],7.31 µM (active)
CC1(C)CC[C@]2(C(=O)O[C@@H]3O[C@H](CO)[C@@H](O)[C@H](O)[C@H]3O)CC[C@]3(C)C(=CCC4[C@@]5(C)C[C@@H](O)[C@H](O)C(C)(C)C5CC[C@]43C)C2[C@@H]1O (stereo partly specified),Potency,[1],inactive
same,Potency,[2],inactive
C[C@@H]1CC[C@]2(C(=O)O[C@@H]3O[C@H](CO)[C@@H](O)[C@H](O)[C@H]3O)CC[C@]3(C)C(=CCC4[C@@]5(C)C[C@@H](O)[C@H](O)[C@@](C)(C(=O)O[C@H]6[C@H](O)C[C@@]7(C)C(CC[C@]8(C)C7CC=C7[C@H]9[C@](C(=O)O[C@@H]%10O[C@H](CO)[C@@H](O)[C@H](O)[C@H]%10O)(CC[C@@H](C)[C@@]9(C)O)CC[C@]78C)[C@@]6(CO)C(=O)O)C5CC[C@]43C)[C@@H]2[C@]1(C)O (stereo partly specified),outcome,[1],inactive [at 9.29 µM]
same,"activity change, negative = cytotoxicity",[2],1.31% [at 9.29 µM]
OC[C@H]1O[C@@H](Oc2ccccc2)[C@H](O)[C@@H](O)[C@@H]1O,Potency,[1],inactive
same,Potency,[2],inactive
CC1(C)CCC2(C(=O)OC3OCC(O)C(O)C3O)CCC3(C)C(=CCC4C5(C)CC(O)C(OC6OC(COC7OCC(O)C(O)C7O)C(O)C(O)C6O)C(C)(C)C5CCC43C)C2C1 (stereo unspecified),outcome,[1],inactive [at 9.29 µM]
same,outcome,[2],inactive [at 9.29 µM]
CCOC(=O)C(CCc1ccccc1)NC(C)C(=O)N1C(=O)N(C)CC1C(=O)O (stereo unspecified),Potency,[1],inactive
same,Potency,[2],inactive
CC(O)CO[C@@H]1O[C@H](CO)[C@@H](O)[C@H](O)[C@H]1O (stereo partly specified),Potency,[1],inactive
same,Potency,[2],inactive
CC(C)(C)NC(=O)[C@@H](c1cccnc1)N(C(=O)c1ccco1)c1ccc(C(C)(C)C)cc1,Potency,[1],inactive
same,Potency,[2],inactive
Nc1nccn2c(C3CCC(C(=O)O)CC3)nc(-c3cc4cccc(Cl)c4[nH]3)c12 (stereo unspecified),Potency,[1],1640 nM (active)
same,Potency,[2],1.46 µM (active)
CC(C)C(=O)OC[C@H]1O[C@H](O[C@H]2O[C@H](CO)[C@@H](O)[C@H](O)[C@H]2O)[C@H](O)[C@@H](O)[C@@H]1O,Potency,[1],inactive
same,Potency,[2],inactive
Cn1c2ccc(F)cc2c2c(C(=O)N3CCCC3)cn(-c3ccccc3)c(=O)c21,Potency,[1],inactive
same,Potency,[2],inactive
CC(=O)O[C@@H]1[C@@H](CO)O[C@@](CO)(O[C@H]2O[C@H](COC(=O)/C=C/c3ccccc3)[C@@H](O)[C@H](O)[C@H]2O)[C@H]1O,Potency,[1],inactive
same,Potency,[2],inactive
O=C(O)[C@H](Cc1ccc(Nc2nccc3ccncc23)cc1)NC1=C(Br)C(=O)C12CCCCC2,Potency,[1],inactive
same,Potency,[2],inactive
Cc1c2cc(c(C(=O)O)c1C)OC1OC(C(O)C(O)C1O)C(O)C(O)C1OC(O2)C(O)C(O)C1O (stereo unspecified),Potency,[1],inactive
same,Potency,[2],inactive
C=CC(C)(CC/C=C(\C)C(=O)OC)OC1OC(COC(=O)CC(C)(O)CC(=O)O)C(OC2OC(CO)C(O)C(O)C2O)C(O)C1O (stereo unspecified),Potency,[1],inactive
same,Potency,[2],inactive
C=C1C(O)CC2C(C(=O)O)=COC(O[C@@H]3O[C@H](COC(=O)/C=C/c4ccc(O)cc4)[C@@H](O)[C@H](O)[C@H]3O)C12 (stereo partly specified),Potency,[1],inactive
same,Potency,[2],inactive
CC(=O)O[C@@H]1[C@@H](O)[C@H](O[C@H]2CC[C@]34C[C@]35CC[C@]3(C)[C@@H]([C@@]6(C)CC[C@@H](C(C)(C)O)O6)[C@@H](O)C[C@@]3(C)[C@@H]5C[C@H](O[C@@H]3O[C@H](CO)[C@@H](O)[C@H](O)[C@H]3O)[C@H]4C2(C)C)OC[C@H]1O,Potency,[1],inactive
same,Potency,[2],inactive
